High-throughput results as filed in PubChem BioAssay.
Sampled rows, rich in hits. Any-hit rate of the full collection: about 6.2%.
GRIN3A LBD mod – NR3A (human) ligand-binding domain modulation; Tm shift relative to glycine control, % at 25 µM; NR3A LBD differential scanning fluorimetry, Tm shift; 0% = protein alone, 100% = glycine-bound protein; actives 2.5% (n = 340,000); AID 1259313;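 active = melting temperature shift of at least 10% of the positive control shift, at one fixed dose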
AI-2 QS modul – modulates the Vibrio harveyi AI-2 quorum sensing system. AID 2094. actives 0.4% (n = 300,000). activity change, % at 7.5 µM. Vibrio harveyi JMH597 AI-2 luminescence/OD600 ratio, 9 h; active compounds read low; strain lacks LuxN and CqsS sensors; 0 = neutral-control median; in the data active = activity change below about -75%, passing the limit was not always enough; inconclusive = no clear call, values can overlap the other calls;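 also: luminescence divided by OD600 gain over 9 h not by final OD600 alone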
H9c2 protect – myocardial damage modulation in H9c2 cells; H9c2 cardiomyocytes, H2O2 injury protection, ATPLite, 2 h; protection from H2O2 cell death, % at 20 µM; actives 0.63% (n = 360,000); AID 588492;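 active = compounds giving at least 50% protection of heart cells from peroxide-induced death in the single-dose screen, raw or plate-pattern-corrected value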;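 also: 0% = DMSO wells with peroxide and 100% = DMSO wells without peroxide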
AHR activator – human AHR activation. activation, % at 5 µM. AID 2796. actives 2.5% (n = 320,000). AHR-responsive luciferase reporter cells, luminescence; in the data active = activation above about 47%;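 also: 0% = vehicle wells and 100% = reference agonist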
NTR1 agonist – agonists of human neurotensin receptor NTR1; P30989; NTR1-U2OS beta-arrestin-GFP spot imaging, agonist mode; activation, % at 20 µM; actives 0.17% (n = 330,000); AID 493036;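 active = activation at or above 40% of the spot to cytoplasm intensity ratio, with at least 20 cells analyzed; inconclusive = wells under 20 cells, flagged as cytotoxic or low count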;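 also: 0% = DMSO without peptide and 100% = 100 nM NTR1 peptide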
SUMO Mot1 rescue – SUMOylation pathway inhibition by Mot1-301 growth rescue. S. cerevisiae Mot1-301 growth rescue, ATP luminescence, 38.5C; percent above DMSO median, 100 means doubled. growth rescue, % at 18.8 µM. actives 1% (n = 320,000);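 active = every valid replicate shows activation above 250% relative to neutral control wells; inactive = the rest, any valid replicate at or below 250%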;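 also: OY570 slx delta 5 strain wells were the positive control but not used for scaling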
* = called active by the depositor; ? = inconclusive; . = no result given; + = active, no number.

SMILES | GRIN3A LBD mod | AI-2 QS modul | H9c2 protect | AHR activator | NTR1 agonist | SUMO Mot1 rescue
O=C(Nc1cccc(S(=O)(=O)c2cccc(NC(=O)c3ccco3)c2)c1)c1ccco1 | 35* | 40 | -14 | 0 | 1 | -9
CCC(C)(C)C1CCC(=NNC(=S)Nc2cccnc2)CC1 (stereo unspecified) | 4 | 4 | -4 | 69* | 1 | 114
CCC(=O)Nc1cc(=O)[nH]c2nc(-c3ccc(Cl)cc3)nn12 | 0 | 14 | 0 | 74* | -1 | -1
O=C(NCC1CCCN1S(=O)(=O)c1cccs1)C(=O)Nc1ccccc1 (stereo unspecified) | -1 | 3 | -8 | 0 | 0 | 31
COc1ccc(-c2csc3ncnc(N4CCN(S(=O)(=O)c5ccc(Cl)s5)CC4)c23)cc1 | 11* | 17 | 17 | 0 | 8 | -5
CCOC(=O)C1CCN(C(=O)COC(=O)c2cccc(NS(=O)(=O)c3ccccc3)c2)CC1 | 1 | . | -6 | . | . | .
CCCOc1ccc(S(=O)(=O)n2cc(F)c(=O)[nH]c2=O)cc1 | -1 | . | -4 | -1 | 0 | -4
CC(=O)c1ccccc1NC(=O)COC(=O)c1cc2ccccc2[nH]1 | -4 | . | 5 | 26 | 12 | 5
Cc1ccc(C)c(NC(=O)CN(C)C(=O)c2cc([N+](=O)[O-])ccc2N2CCOCC2)c1 | -1 | 16 | 3 | 0 | -1 | 55
NC(=O)NC(=O)COC(=O)c1ccccc1Oc1ccccc1 | 11* | -3 | 0 | -1 | 3 | 7
COCCN=c1scc(-c2cccs2)n1/N=C/c1ccc(O)c(O)c1O | 0 | 34 | 30 | 21 | 3 | -9
COc1ccc([N+](=O)[O-])cc1NC(=O)Nc1ccc(OC)c(OC)c1 | -6 | 25 | 16 | 13 | 1 | -7
COc1ccc(CCNC(=O)COC(=O)c2cc(S(=O)(=O)N3CCOCC3)ccc2C)cc1OC | 0 | . | 0 | 0 | 2 | -7
COc1ccc(CCNC(=O)CCN2C(=O)COc3ccccc32)cc1OC | 1 | 16 | -2 | 85* | 0 | 5
COc1ccc(C(c2nnnn2C2CCCC2)N2CCN(C3CCCC3)CC2)cc1OC (stereo unspecified) | 11* | 4 | -1 | 1 | -1 | -2
COc1ccc(-n2c(C)n[nH]c2=O)cc1OC | -1 | 18 | -1 | -1 | -2 | 347*
CCOc1ccccc1N1CCN(C(=O)c2c(-c3c(F)cccc3Cl)noc2C)CC1 | -1 | 21 | 3 | 10 | 1 | 196
O=c1c2c3nc4ccccc4nc3n(/N=C/c3ccncc3)c2ncn1-c1ccccc1 | 3 | 3 | 26 | -2 | 6 | 2
CC(OC(=O)Cc1ccc(Cl)cc1)C(=O)NC1CCCCC1C (stereo unspecified) | 0 | . | 0 | . | 0 | .
Cn1nc(-c2ccc(Cl)cc2)c2cc(C(=O)NCC3CCCO3)sc21 (stereo unspecified) | -5 | 6 | 2 | 57* | 5 | -4
Cc1ccc(/C=N/NC(=O)c2cccnc2)o1 | -3 | 14 | -1 | 72* | -2 | -21
O=C(Nc1nnc([C@H]2C[C@H](O)[C@@H](CO)O2)s1)NC1CCCCC1 | . | . | 3 | . | . | .
O=C(Nc1nc(-c2cccc3ccccc23)cs1)c1cnccn1 | -2 | 25 | 16 | 49* | 1 | 13
c1ccc(N/N=C(\Cc2nc3ccccc3[nH]2)c2ccccc2)cc1 | -2 | 18 | -17 | 149* | 18 | 47
Cc1cc(C(=O)Nc2ccc(Cl)cc2)c2ccccc2n1 | 2 | 13 | 0 | 66* | 4 | 15
SMILES | GRIN3A LBD mod | AI-2 QS modul | H9c2 protect | AHR activator | NTR1 agonist | SUMO Mot1 rescue
CC(Sc1nc2ccccc2c(=O)n1C)C(=O)N(C)C1CCCCC1 (stereo unspecified) | 2 | 19 | -9 | -3 | 3 | -10
Cc1cc(C)c(C)c(S(=O)(=O)N2CCC(C(=O)NNC(=O)c3ccccc3O)CC2)c1C | -3 | 35 | 66* | 3 | 0 | 326
O=c1cc(-c2ccc(Cl)cc2)[nH]c2ccccc12 | 0 | 9 | . | 23 | 0 | -29
CCCCC(=NCCc1c(C)[nH]c2ccc(OC)cc12)C1=C(O)CC(c2ccccc2)CC1=O (stereo unspecified) | -5 | -1 | 5 | 7 | 5 | -1
CCCCc1ccc(NC(=O)CSc2nc(=O)n(CCCN3CCOCC3)c3c2CCC3)cc1 | -2 | -3 | 2 | 1 | 2 | 536*
COc1cccc(/C=C2\CCc3ccccc3C2=O)c1 | 22* | -33 | -20 | 2 | 3 | -10
COc1ccc(CN2C(=O)CNC2=S)cc1 | -2 | 7 | 1 | 2 | 0 | 81
Fc1cccc(F)c1/C=C/c1ccc2ccccc2n1 | 7 | 29 | -19 | 48* | 0 | 14
Oc1ccccc1-c1n[nH]c(-c2ccccc2O)n1 | 23* | . | -15 | . | . | .
Cc1cc(NC(=O)CSCC(=O)Nc2nc3ccccc3[nH]2)no1 | -2 | . | 4 | 22 | -1 | 171
O=S(=O)(/C=C/C=C/S(=O)(=O)c1ccccc1)c1ccccc1 | 13* | . | -19 | . | . | .
COC(=O)C1CN(S(=O)(=O)c2cc(OC)ccc2OC)CCS1 (stereo unspecified) | -2 | 23 | 7 | 0 | -2 | -12
CCSc1nnc(N2C(=O)c3ccc(C(=O)c4ccc(C(=O)O)cc4)cc3C2=O)s1 | 2 | 5 | 11 | 0 | 0 | 13
COc1ccc(S(=O)(=O)NC(=O)C2(C)CCN2C(=O)Cc2cc(C)cc(C)c2)cc1OC (stereo unspecified) | . | . | 2 | . | . | .
Cc1ccc(Cn2c(=O)sc3ccccc3c2=O)cc1 | 11* | 14 | 6 | -2 | 5 | -10
O=C1CC(c2cccc(O)c2)Oc2ccccc21 (stereo unspecified) | 7 | . | -5 | 14 | 2 | 12
CC(=O)NCCNc1nc2cc(-c3cscc3C)sc2c(=O)n1C | . | . | 6 | . | . | .
CC1CCCCN1C(=O)N[C@@H](Cc1ccccc1)C(=O)O (stereo partly specified) | -2 | 17 | 6 | 4 | -1 | 24
CCOc1ncccc1C(=O)Nc1cccc(-c2nnc3n2CCCCC3)c1 | 1 | 28 | 11 | 47* | 1 | .
Cc1ccc(Nc2nc(N)c([N+](=O)[O-])c(NCCO)n2)cc1C | 0 | 3 | 5 | 81* | -1 | 7
CCOC(=O)C1CCCN(C(=O)c2cc(S(=O)(=O)N(C)C)ccc2N2CCCC2)C1 (stereo unspecified) | 11* | 22 | -4 | -2 | 0 | 8
NS(=O)(=O)c1ccc(NC(=O)c2ccc(CNS(=O)(=O)c3cc(C(F)(F)F)ccc3Cl)cc2)cc1 | 30* | 16 | 1 | 0 | 1 | -11
